Compounds with a hit are over-represented: about 5.7% of the library has one in this group of screens.
hcDAF12 agonist = activates DAF-12 receptor from parasite H. contortus; AID 652067; 370,000 compounds, 1.4% hits; HEK293 hcDAF-12 lit1-tk-luc reporter, luminescence; 0% DMSO, 100% Δ7-dafachronic acid; activation, % at 6.8 µM;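 active means activation above the mean of all tested compounds plus 3 SD, cut at about 5.5% in these data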
AHR act = activates the human aryl hydrocarbon receptor; activation, % at 5 µM; 320,000 compounds, 2.5% hits; P35869; AID 2796; AHR-responsive luciferase reporter cells, luminescence; in the data active means activation above about 47%
ssDAF-12 act = activators of S. stercoralis DAF-12 nuclear receptor. HEK293 ssDAF-12/GRIP1 lit1-tk-luc reporter, luminescence; % of 3 µM dafachronic acid response. activation, % at 6.8 µM. AID 652126. 370,000 compounds, 1% hits;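 active means activation above the mean over all tested compounds plus 3 SD, cut at about 0.9% in these data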
DAX1 inh-1 = DAX1 (NR0B1) inhibition, primary screen. 370,000 compounds, 1.1% hits. inhibition, % at 6.8 µM. HEK293T StAR-luciferase reporter, SF-1/DAX-1 repression relief;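 active means inhibition above the mean over all tested compounds plus 3 SD, cut at about 3.6% in these data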;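 further: higher inhibition means more luminescence from relief of DAX-1 repression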
DAX1 inh-2 = inhibitors of human orphan nuclear receptor DAX1 (NR0B1). P51843. HEK293 Gal4-DAX1 luciferase reporter, luminescence. inhibition, % at 6.75 µM. 340,000 compounds, 0.99% hits;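 active means inhibition above the mean over all tested compounds plus 3 SD, cut at about 4.2% in these data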;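 further: inhibition shows as a rise in luminescence from relieved DAX1 repression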
Target sequence (P51843 207-470 limits assumed): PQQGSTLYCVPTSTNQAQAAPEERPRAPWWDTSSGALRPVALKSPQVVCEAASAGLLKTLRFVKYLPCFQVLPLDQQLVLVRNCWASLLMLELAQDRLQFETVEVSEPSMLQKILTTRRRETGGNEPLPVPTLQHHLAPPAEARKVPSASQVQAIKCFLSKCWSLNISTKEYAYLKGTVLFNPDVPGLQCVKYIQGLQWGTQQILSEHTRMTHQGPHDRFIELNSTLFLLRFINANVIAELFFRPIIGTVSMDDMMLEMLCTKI
hgDAF-12 ag = hgDAF-12 agonism, primary luciferase screen; HEK293 GAL4-hgDAF12 UAS-luciferase reporter, agonist luminescence; normalized to butyrate control; 370,000 compounds, 1.8% hits; activation, % at 6.8 µM;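 active means activation above a cutoff set at the mean of all screened compounds plus 3 SD, cut at about 10% in these data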
Numbers stand for hits; - = inactive; . = not tested or not shown.

SMILES	hcDAF12 agonist	AHR act	ssDAF-12 act	DAX1 inh-1	DAX1 inh-2	hgDAF-12 ag
Cn1c(SCC(=O)NCc2ccc3c(c2)OCO3)ncc(C(=O)Nc2ccc(F)cc2)c1=O	-	49	-	-	-	-
COc1cc(/C=C(/C#N)c2nc3ccccc3[nH]2)ccc1OC(=O)c1ccco1	-	60	-	-	-	-
COCCCN=CC1=C(O)CC(C)(C)CC1=O	-	-	-	-	-	-
CCOc1ccc(-c2noc(-c3csc([C@@H]4C[C@H](O)[C@@H](CO)O4)n3)n2)cc1	-	.	-	-	.	-
Cn1ccs/c1=N\C(=O)Nc1ccccc1	-	-	-	-	-	12
CC1=NN(c2ccccc2C)C(=O)C1	-	.	1.9	-	-	-
CC(C)Cn1c(=O)c2c(nc3n2CCCN3Cc2ccccc2)n(C)c1=O	-	-	-	-	-	-
O=C(Nc1nc2ccccc2[nH]1)C1CC1	-	-	-	-	-	-
Cc1cccc(NC(=O)c2cccnc2)c1C	-	-	-	-	-	-
CCOc1ccc(NC(=S)Nc2cccc3ccccc23)cc1	-	66	-	-	-	-
CCN1CCN(c2ccc(S(=O)(=O)N3CCOCC3)cc2NC(=O)c2ccc(C)c(C)c2)CC1	-	-	-	-	-	-
Oc1ccc(/C=C/c2ccc3ccccc3n2)cc1	-	-	-	-	-	-
Cc1ccc(NC(=O)Nc2cccs2)cc1	-	-	-	-	-	11
CCCCn1c(CCNC(=O)c2cccs2)nc2ccccc21	-	-	-	-	-	-
O=C(CSc1ccsc1[N+](=O)[O-])NCc1ccccc1	6.5	-	0.9	-	-	-
O=C(CNC(=O)c1ccc(Cl)cc1)OCC(=O)N1CCCC1	-	-	-	-	-	-
O=C(CN1C(=O)c2ccccc2C1=O)NC1CCS(=O)(=O)C1 (configuration not stated)	-	.	-	-	-	-
N#Cc1c(C(F)(F)F)cc(-c2ccco2)nc1SCc1ccccn1	-	60	-	-	-	-
O=C(NNC(=O)c1c(F)cccc1F)c1sccc1-n1cccc1	-	-	-	-	-	-
O=C(CCCn1c(=O)[nH]c2cc(Cl)ccc2c1=O)NC1CCCCCCC1	-	-	-	-	-	-
CCCn1c(N)c(N(CCOC)C(=O)c2ccc(-c3ccccc3)cc2)c(=O)[nH]c1=O	-	-	-	-	-	-
COc1ccccc1/C(O)=C(\C#N)c1nc2ccccc2[nH]1	-	48	-	-	-	-
COc1ccc(NC(=O)CN(C)C(=O)Cc2ccc(S(=O)(=O)N3CCOCC3)s2)cc1	-	-	-	4.4	-	-
CCn1c(SCC(=O)Nc2nc(-c3ccc(C)cc3)cs2)nnc1-c1ccccc1	-	-	-	-	-	-
COc1ccc(-c2cc(C(=O)OC(C)C(=O)Nc3c(C)n(C)n(-c4ccccc4)c3=O)c3ccccc3n2)cc1 (configuration not stated)	-	-	-	-	-	-
SMILES	hcDAF12 agonist	AHR act	ssDAF-12 act	DAX1 inh-1	DAX1 inh-2	hgDAF-12 ag
Nc1nnc(CC(=O)N/N=C/c2ccc(-c3ccccc3Cl)o2)s1	-	-	-	-	-	-
O=Cc1c(N2CCOCC2)nc2ccccn2c1=O	-	-	-	-	-	-
CC(=O)Nc1sc(N/N=C/c2ccccc2)nc1-c1ccc(C)cc1	-	-	-	-	5.0	-
Cn1ccnc1SCC(=O)n1c2c(c3ccccc31)CCCC2	-	72	-	-	-	-
O=[N+]([O-])c1ccc2nc(SCc3cn4cc(Cl)ccc4n3)[nH]c2c1	-	78	-	-	-	-
CCOC(=O)c1nnn(-c2nonc2N)c1CN(C)Cc1ccccc1	-	-	-	-	-	-
O=C(Cn1cnc2ccccc2c1=O)Nc1nc2ccccc2s1	-	-	-	-	-	-
Cc1cc(OCc2cc(C(=O)N(C)C(C)c3ccccn3)no2)cc(C)c1Cl (configuration not stated)	-	-	-	-	-	12.1
O=C(Nc1cccc(NC(=O)c2cccnc2Cl)c1)c1ccco1	-	-	-	-	-	-
OCCCNc1nc(-c2ccc(Cl)cc2)nnc1-c1ccccc1	-	64.4	-	-	-	-
COc1ccc(-c2nnc(-c3ccc(N)cc3)o2)cc1	-	-	-	-	-	11
Cc1cccc(N=C2N=C(N)c3ccccc32)c1	-	-	-	-	-	-
C/C(=N/NC(=O)c1ccccn1)c1c[nH]c2ccccc12	-	-	-	-	5.8	11.7
Cc1ccc(NC(=O)c2ccc(OCc3c(C)noc3C)cc2)nc1	-	-	-	-	-	-
Cc1ccc(S(=O)(=O)N2[C@@H](c3ccc(F)cc3)C(C(=O)O)=CC[C@H]2c2ccc(C(C)C)cc2)cc1	-	-	-	-	-	-
Cc1ccc(S(=O)(=O)N(C)CC(=O)NCC(=O)Nc2ccc(F)c(F)c2F)cc1	-	-	-	-	4.7	-
CC1=CCCC(C)(C)C1/C=C/C(C)=N/NC(=O)c1ccncc1 (configuration not stated)	-	-	-	-	-	-
CCn1c(-c2ccccc2O)n[nH]c1=S	-	-	-	-	-	-
CCCCCOc1ccc(Br)cc1/C(C)=N/NC1=NCCN1	-	62	-	-	-	-
O=C(Nc1nc2ccccc2s1)c1ccc2sc([C@H]3C[C@H](O)[C@@H](CO)O3)nc2c1	-	.	-	-	.	11.2
S=C(N/N=C/c1ccccc1Cl)Nc1ccccc1	-	62	-	-	4.4	11
CC/C(=N/Nc1cccc(Cl)c1)c1cnnc(SC)n1	-	-	-	-	4.6	-
Fc1c(F)c(F)c(CSc2nc3ccccc3[nH]2)c(F)c1F	-	-	-	-	-	-
CCc1ccc2nc(NC(=O)C3CSC4(C)CCC(=O)N34)sc2c1 (configuration not stated)	-	66.5	-	-	-	-
O=C(Nc1cc2c3c(c1)CC(=O)N3CCC2)c1ccc(F)cc1	-	47.0	-	-	-	-
